Data published in PubChem BioAssay (Tox21).
Records with an inconclusive call do not appear. The source made the active and inactive calls. Unless noted, calls come from the whole dose curve; as a rule, active = well fitted curve in the direction sought with a large enough effect in the repeat runs; inconclusive = weak or mixed curves; inactive = no such curve, though single readings can be large; an effect the other way counts as inactive or inconclusive.

Key:
[1] = qHTS assay to identify aromatase inhibitors - cell viability counter screen (AID 743084);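 note: cells stimulated with testosterone during compound exposure; nearly all actives have a fitted effect of over 55% in size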
[2] = target: Aryl hydrocarbon receptor (Homo sapiens) (UniProt P35869); experiment: qHTS assay to identify small molecule that activate the aryl hydrocarbon receptor (AhR) signaling pathway (AID 743085); note: nearly all actives have a fitted effect of over 15% in size; note: potency is the fitted concentration of half-maximal effect;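 for activation: HG2L7.5c1 human HepG2 liver cells with stably integrated DRE-driven firefly reporter; series mostly up to about 70 µM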
Aryl hydrocarbon receptor (Homo sapiens), sequence (P35869 whole entry, looked up): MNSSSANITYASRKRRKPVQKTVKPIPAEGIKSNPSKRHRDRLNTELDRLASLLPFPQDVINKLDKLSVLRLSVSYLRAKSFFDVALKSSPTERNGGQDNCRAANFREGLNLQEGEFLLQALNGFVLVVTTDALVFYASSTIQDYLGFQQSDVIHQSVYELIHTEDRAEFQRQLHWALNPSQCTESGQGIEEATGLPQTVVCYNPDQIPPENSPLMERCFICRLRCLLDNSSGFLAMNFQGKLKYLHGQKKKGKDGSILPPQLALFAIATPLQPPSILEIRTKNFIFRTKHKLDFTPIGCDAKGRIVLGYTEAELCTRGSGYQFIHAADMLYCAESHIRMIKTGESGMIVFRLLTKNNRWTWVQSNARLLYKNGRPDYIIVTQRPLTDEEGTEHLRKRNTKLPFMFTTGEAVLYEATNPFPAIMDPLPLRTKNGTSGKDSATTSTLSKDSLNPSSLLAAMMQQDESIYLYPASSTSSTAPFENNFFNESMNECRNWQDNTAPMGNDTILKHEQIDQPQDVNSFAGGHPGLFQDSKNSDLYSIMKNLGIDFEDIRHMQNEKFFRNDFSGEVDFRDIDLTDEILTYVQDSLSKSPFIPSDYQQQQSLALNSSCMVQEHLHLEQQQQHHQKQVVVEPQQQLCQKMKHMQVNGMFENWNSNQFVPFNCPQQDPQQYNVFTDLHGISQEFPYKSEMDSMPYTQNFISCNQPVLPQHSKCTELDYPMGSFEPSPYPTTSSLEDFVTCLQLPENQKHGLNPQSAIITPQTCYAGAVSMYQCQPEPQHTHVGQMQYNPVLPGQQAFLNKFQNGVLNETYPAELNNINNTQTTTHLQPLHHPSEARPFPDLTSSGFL
Procedure, shortened: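 Measured in HG2L7.5c1 cells: CellTiter-Fluor signal (30 min incubation, 37C) for viability, then luciferase luminescence (30 min, room temperature). Compound contact time was 24 h at 37C, following a 5 h pre-incubation.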

[3] = target: Peroxisome proliferator-activated receptor gamma (Homo sapiens) (UniProt P37231); experiment: qHTS assay to identify small molecule agonists of the peroxisome proliferator-activated receptor gamma (PPARg) signaling pathway (AID 743094; active = well fitted activation curve with a large enough effect in the signal ratio in the repeat runs, not every such curve was filed as active; the % refers to the signal ratio)
Peroxisome proliferator-activated receptor gamma (Homo sapiens), sequence (P37231 whole entry, looked up): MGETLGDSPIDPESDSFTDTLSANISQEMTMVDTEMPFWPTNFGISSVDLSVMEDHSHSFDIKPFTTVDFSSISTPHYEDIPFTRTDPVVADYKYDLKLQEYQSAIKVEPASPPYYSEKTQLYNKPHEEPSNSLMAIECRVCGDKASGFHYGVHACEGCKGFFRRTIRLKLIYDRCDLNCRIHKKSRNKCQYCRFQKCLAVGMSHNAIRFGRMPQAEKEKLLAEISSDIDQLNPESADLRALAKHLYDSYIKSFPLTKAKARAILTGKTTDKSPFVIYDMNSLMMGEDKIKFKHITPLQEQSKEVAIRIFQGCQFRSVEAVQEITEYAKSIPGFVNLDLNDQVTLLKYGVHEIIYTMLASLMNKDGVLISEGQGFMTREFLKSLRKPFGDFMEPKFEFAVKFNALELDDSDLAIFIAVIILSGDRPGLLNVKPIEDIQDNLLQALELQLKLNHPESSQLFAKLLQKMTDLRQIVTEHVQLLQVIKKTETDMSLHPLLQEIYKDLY
Procedure, shortened: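 Beta-lactamase FRET fluorescence was the read-out after a 1 h room-temperature substrate step, following 17 h compound treatment at 37C of HEK293H cells expressing a UAS-driven bla reporter responsive to PPARg.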

[4] = target: Peroxisome proliferator-activated receptor gamma (Homo sapiens) (UniProt P37231); experiment: qHTS assay to identify small molecule antagonists of the peroxisome proliferator-activated receptor gamma (PPARg) signaling pathway (AID 743191; calls by dose curve; note: series mostly up to about 63 µM; nearly all actives have a fitted effect of over 30% in size)
Procedure, shortened: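 Beta-lactamase reporter under UAS control in HEK293H PPARg-bla cells; compound treatment 17 h at 37C. Read-out: fluorescence intensity after 1 h room-temperature incubation with LiveBLAzer B/G FRET substrate.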

[5] = qHTS assay to identify small molecule antagonists of the peroxisome proliferator-activated receptor gamma (PPARg) signaling pathway - cell viability counter screen (AID 743194); note: nearly all actives have a fitted effect of over 55% in size
Procedure, shortened: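 Viability was measured as CellTiter-Glo luminescence in GeneBLAzer PPARg UAS-bla HEK293H cells. These cells had been exposed 17 h at 37 C to compounds together with rosiglitazone at 50 nM final, with the beta-lactamase readout taken in the same wells.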

[6] = qHTS assay for small molecule agonists of the antioxidant response element (ARE) signaling pathway (AID 743202; active = well fitted activation curve with a large enough effect in the signal ratio in the repeat runs, not every such curve was filed as active; the % refers to the signal ratio; note: potency is the fitted concentration of half-maximal effect)
Procedure, shortened: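 An ARE-responsive beta-lactamase gene stably integrated in HepG2 cells serves as reporter. After 5 h plating and 16 h compound incubation at 37 C, fluorescence of the B/G FRET substrate was measured.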

[7] = qHTS assay for small molecule activators of the heat shock response signaling pathway (AID 743210; active = well fitted activation curve with a large enough effect in the signal ratio in the repeat runs, with a control signal flat, not every such curve was filed as active; the % refers to the signal ratio; note: potency is the fitted concentration of half-maximal effect;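 for activation: HeLa cells with beta-lactamase reporter driven by heat shock elements; series mostly up to about 63 µM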)
Procedure, shortened: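 In HSE-bla HeLa cells, 5 h compound incubation (37 C) precedes addition of LiveBLAzer B/G substrate; after 2.5 h at room temperature, fluorescence intensity indicates reporter induction.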

[8] = qHTS assay to identify small molecule agonists of the farnesoid-X-receptor (FXR) signaling pathway - cell viability counter screen (AID 743218); note: nearly all actives have a fitted effect of over 45% in size; note: potency is the fitted concentration of half-maximal effect
Procedure, shortened: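 HEK 293T FXR-bla cells; 5 h pre-incubation, 16 h compound exposure at 37 C; LiveBLAzer substrate 2 h RT, then CellTiter-Glo 30 min RT, luminescence.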

[9] = qHTS assay to identify small molecule that activate the aryl hydrocarbon receptor (AhR) signaling pathway - cell viability counter screen (AID 743086);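 note: HepG2 liver cells carrying the AhR DRE luciferase reporter; series mostly up to about 70 µM; nearly all actives have a fitted effect of over 45% in size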
Procedure, shortened: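 Cytotoxicity counter screen: CellTiter-Fluor signal (30 min, 37 C) in 4000 HepG2 cells/well carrying the DRE-luciferase reporter, following 24 h compound exposure at 37 C.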

[10] = qHTS assay for small molecule agonists of the antioxidant response element (ARE) signaling pathway - cell viability counter screen (AID 743203; calls by dose curve; note: nearly all actives have a fitted effect of over 55% in size; note: potency is the fitted concentration of half-maximal effect)
Procedure, shortened: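 HepG2 cells carrying ARE-driven beta-lactamase; 2,000 cells/well; 5 hrs plating; compound pinned from DMSO; 16 hrs 37C/5% CO2; CellTiter-Glo added; 30 min RT; luminescence.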

[11] = qHTS assay for small molecule activators of the heat shock response signaling pathway - cell viability counter screen (AID 743209); note: nearly all actives have a fitted effect of over 50% in size
Procedure, shortened: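 Luminescence from CellTiter-Glo, added after the beta-lactamase FRET read, gave the viability signal. Cells were HSE-bla HeLa treated with DMSO-dissolved compounds for 5 h at 37 C following overnight plating.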

[12] = qHTS assay to identify small molecule agonists of the peroxisome proliferator-activated receptor delta (PPARd) signaling pathway - cell viability counter screen (AID 743211); note: nearly all actives have a fitted effect of over 55% in size
Procedure, shortened: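 Following 5 h plating at 37 C and 5% CO2, PPARd UAS-bla HEK293H cells took up test compounds for 17 h. Viability was quantified by luminescence 30 min after CellTiter-Glo addition at room temperature.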

[13] = target: Peroxisome proliferator-activated receptor delta (Homo sapiens) (UniProt Q03181); experiment: qHTS assay to identify small molecule agonists of the peroxisome proliferator-activated receptor delta (PPARd) signaling pathway (AID 743212; calls by dose curve)
Peroxisome proliferator-activated receptor delta (Homo sapiens), sequence (Q03181 whole entry, looked up): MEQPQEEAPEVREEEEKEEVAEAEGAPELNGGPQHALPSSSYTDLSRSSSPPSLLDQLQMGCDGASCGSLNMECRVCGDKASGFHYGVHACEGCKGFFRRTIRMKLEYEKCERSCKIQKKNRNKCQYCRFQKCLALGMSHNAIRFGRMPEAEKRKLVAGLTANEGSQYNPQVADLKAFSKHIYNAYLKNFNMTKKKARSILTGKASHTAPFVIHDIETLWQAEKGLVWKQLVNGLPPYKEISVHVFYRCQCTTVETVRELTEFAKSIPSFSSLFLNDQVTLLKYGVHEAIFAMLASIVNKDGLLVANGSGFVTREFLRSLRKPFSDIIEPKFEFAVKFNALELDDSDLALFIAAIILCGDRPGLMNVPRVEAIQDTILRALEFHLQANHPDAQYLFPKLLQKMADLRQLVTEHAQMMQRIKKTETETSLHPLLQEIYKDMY
Procedure, shortened: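 HEK293H UAS-bla reporter cells, human PPARd system; compounds delivered in DMSO after 5 h plating, then at 37 C. Beta-lactamase FRET read, 2 h RT substrate step.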

[14] = qHTS assay to identify small molecule antagonists of the peroxisome proliferator-activated receptor delta (PPARd) signaling pathway - cell viability counter screen (AID 743213); note: nearly all actives have a fitted effect of over 50% in size; note: potency is the fitted concentration of half-maximal effect
Procedure, shortened: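 Same-well viability: cells pre-incubated 5 h, dosed with compound plus 300 nM L165041, kept 17 h at 37 C, FRET substrate 2 h RT, then CellTiter-Glo 30 min RT and luminescence.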

[15] = target: Peroxisome proliferator-activated receptor delta (Homo sapiens) (UniProt Q03181); experiment: qHTS assay to identify small molecule antagonists of the peroxisome proliferator-activated receptor delta (PPARd) signaling pathway (AID 743215; active = well fitted inhibition curve with a large enough effect in the signal ratio in the repeat runs, not every such curve was filed as active; the % refers to the signal ratio;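 note: cells stimulated with agonist L165041 at 300 nM final during compound exposure; series mostly up to about 62 µM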)
Procedure, shortened: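 Read-out is beta-lactamase FRET fluorescence, measured 2 h after substrate addition at room temperature. Beforehand, UAS-bla HEK293H cells carrying the PPARd reporter were exposed to compounds with L165041 at 300 nM final for 17 h at 37 C.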

[16] = qHTS assay to identify small molecule antagonists of the farnesoid-X-receptor (FXR) signaling pathway - cell viability counter screen (AID 743221; active = well fitted cell-killing curve with a large enough effect in the repeat runs, not every such curve was filed as active; note: nearly all actives have a fitted effect of over 50% in size)
Procedure, shortened: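 Compound effects on cell number were measured as CellTiter-Glo luminescence in HEK 293T cells expressing FXR-UAS-bla, after 16 h at 37 C with 50 uM CDCA (final).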

[17] = target: Vitamin D3 receptor (Homo sapiens) (UniProt P11473); experiment: qHTS assay to identify small molecule agonists of the vitamin D receptor (VDR) signaling pathway (AID 743222; calls by dose curve)
Vitamin D3 receptor (Homo sapiens), sequence (P11473 whole entry, looked up): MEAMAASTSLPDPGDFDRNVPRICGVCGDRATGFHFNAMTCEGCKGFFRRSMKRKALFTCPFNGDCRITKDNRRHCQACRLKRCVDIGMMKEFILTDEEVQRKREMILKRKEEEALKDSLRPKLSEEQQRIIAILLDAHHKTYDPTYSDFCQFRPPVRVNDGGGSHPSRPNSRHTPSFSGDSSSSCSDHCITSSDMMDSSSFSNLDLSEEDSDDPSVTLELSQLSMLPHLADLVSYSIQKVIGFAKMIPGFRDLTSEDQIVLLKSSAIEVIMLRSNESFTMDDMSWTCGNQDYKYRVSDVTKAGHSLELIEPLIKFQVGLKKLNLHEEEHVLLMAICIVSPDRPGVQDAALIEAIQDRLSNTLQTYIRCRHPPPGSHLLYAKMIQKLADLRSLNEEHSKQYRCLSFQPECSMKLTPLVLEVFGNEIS
Procedure, shortened: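 VDR-bla cells, 2,000/well; 4 h preincubation 37C; cpd (DMSO) 16 h; LiveBLAzer B/G substrate 2 h RT; fluorescence intensity read.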

[18] = target: Vitamin D3 receptor (Homo sapiens) (UniProt P11473); experiment: qHTS assay to identify small molecule antagonists of the vitamin D receptor (VDR) signaling pathway (AID 743223; active = well fitted inhibition curve with a large enough effect in the signal ratio in the repeat runs, not every such curve was filed as active; the % refers to the signal ratio)
Procedure, shortened: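 Beta-lactamase activity in VDR-bla cells is measured by FRET substrate fluorescence (2 h, room temperature) after cells spend 16 h at 37C with test compound and 3 nM final 1alpha,25-dihydroxyvitamin D3.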

[19] = target: Bile acid receptor (Homo sapiens) (UniProt Q96RI1); experiment: qHTS assay to identify small molecule antagonists of the farnesoid-X-receptor (FXR) signaling pathway (AID 743217; active = well fitted inhibition curve with a large enough effect in the signal ratio in the repeat runs, not every such curve was filed as active; the % refers to the signal ratio; note: potency is the fitted concentration of half-maximal effect)
Bile acid receptor (Homo sapiens), sequence (Q96RI1 whole entry, looked up): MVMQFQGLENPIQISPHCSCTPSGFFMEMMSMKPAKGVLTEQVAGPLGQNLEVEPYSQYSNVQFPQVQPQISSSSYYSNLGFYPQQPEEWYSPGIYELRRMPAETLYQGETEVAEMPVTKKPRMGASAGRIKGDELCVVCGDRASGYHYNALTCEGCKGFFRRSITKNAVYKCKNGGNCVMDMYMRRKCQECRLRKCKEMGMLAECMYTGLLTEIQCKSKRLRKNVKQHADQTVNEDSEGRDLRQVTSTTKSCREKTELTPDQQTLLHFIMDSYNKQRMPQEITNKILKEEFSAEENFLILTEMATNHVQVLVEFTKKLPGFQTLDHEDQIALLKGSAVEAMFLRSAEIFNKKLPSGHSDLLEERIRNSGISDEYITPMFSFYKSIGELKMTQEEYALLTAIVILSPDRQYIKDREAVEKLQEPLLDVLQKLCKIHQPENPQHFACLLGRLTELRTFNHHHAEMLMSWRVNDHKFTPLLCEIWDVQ
Procedure, shortened: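 HEK 293T FXR-UAS-bla, 5000 cells/well; compound + CDCA 50 uM final; 16 h, 37 °C; B/G FRET substrate 2 h RT; fluorescence.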

[20] = target: Bile acid receptor (Homo sapiens) (UniProt Q96RI1); experiment: qHTS assay to identify small molecule agonists of the farnesoid-X-receptor (FXR) signaling pathway (AID 743220; active = well fitted activation curve with a large enough effect in the signal ratio in the repeat runs, not every such curve was filed as active; the % refers to the signal ratio)
Procedure, shortened: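 Beta-lactamase reporter under UAS control in GeneBLAzer FXR HEK 293T cells (5000/well) measured with LiveBLAzer FRET substrate after 2 h at room temperature. Compound exposure lasted 16 h at 37C.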

Measured: Potency

CC(=O)c1ccc2c(c1)N(CCCN1CCC(CCO)CC1)c1ccccc1S2
inactive: [1] | [2] | [3] | [4] | [5] | [6] | [7]
active: [8] 29.8 µM

O=C1OC(CN2CCOCC2)CN1/N=C/c1ccc([N+](=O)[O-])o1 (centres undefined)
active: [6] 29.8 µM
not listed: [3] | [4] | [5] | [18] | [19] | [20]
inactive: all other assays above

CCN(CC)CCOC(=O)C(Cc1cccc2ccccc12)CC1CCCO1 (centres undefined)
not listed: [9] | [13] | [15] | [19] | [20]
inactive: all other assays above

O=C(OCCCCCCOC(=O)c1ccccc1)c1ccccc1
active: [7] 57.1 µM
inactive: [1] | [2] | [9] | [10] | [13] | [19] | [8] | [20] | [16] | [18]

CNCCCN1c2ccccc2CCc2ccccc21
active: [10] 29.8 µM | [14] 9.44 µM | [8] 18.8 µM
inactive: [1] | [2] | [9] | [5] | [11] | [7] | [20]

c1ccc(-c2ccccn2)nc1
not listed: [3] | [4] | [6] | [7] | [19] | [20]
inactive: all other assays above

Cc1oc2c(NC(=O)c3c(Cl)cccc3Cl)cccc2c1C(C)(C)O
active: [2] 8.63 µM | [19] 38.9 µM | [8] 21.9 µM
inactive: [1] | [9] | [11] | [7] | [13] | [15] | [20] | [16]

NCCCN1CCOCC1
not listed: [6] | [9] | [18]
inactive: all other assays above

CC/C=C\CCOC(=O)CC
inactive: [1] | [2] | [9] | [5] | [10] | [11] | [7] | [13] | [14]

CC(C)(CO)[N+](=O)[O-]
not listed: [9] | [12] | [13] | [15] | [16] | [18] | [19] | [20]
inactive: all other assays above

CCNc1cc(O)ccc1C
active: [2] 30.3 µM
not listed: [3] | [4] | [6] | [12] | [18]
inactive: all other assays above

Nc1ccc(S(=O)(=O)Nc2ccccc2)cc1
not listed: [6] | [7] | [9] | [17] | [18] | [19] | [20]
inactive: all other assays above
